Test results: PubChem BioAssay (NCI)
About 83,000 compounds went through this panel and 20% of them were active in at least one assay; those are over-represented in the sample as a whole.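 Activity criterion: percent growth below 10, measured after cells in 96-well plates were exposed to a single compound concentration for 48 hours.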 A number with no mark means an inactive call. Activity calls are given as the source filed them.

tested on: SR leukemia; experiment: NCI-60 one-dose screen, 48 h (100 = growth as untreated, 0 = no growth, -100 = all killed); settings: 10 µM unless noted

Row | SMILES | growth
1 | O=C(OCC1CCCO1)c1ccc([N+](=O)[O-])cc1 (stereo unspecified) | 116%
2 | Cc1ccc(NC(=O)c2ccccc2Cl)cc1 | 92.3%
3 | C/C(O)=C(/C=N\C(=S)Nc1ccc(S(=O)(=O)Nc2nccs2)cc1)C(=O)Nc1ccccc1C | 79.1%
4 | NC(=S)N/N=C/c1ccc(Cl)cc1 | 97.1%
5 | Oc1ccc(CCC2CCNc3ccccc32)cc1 (stereo unspecified) | 75.7%
6 | O=C(NC1CCCCC1)c1ccc(Cl)cc1 | 103%
7 | CCOC(=O)CO | 95%
8 | CC(c1ccccc1)N(C)C (stereo unspecified) | 67.3%
9 | CC(CCC#N)(CCC#N)C(=O)c1ccccc1 | 104%
10 | Cc1ccc2nc(-c3ccc(N=Cc4ccccc4O)cc3)sc2c1 | 88.8%
11 | Nc1cc2ccccc2c(O)c1O | 0.498% (active)
12 | CCOc1ccccc1NC(=O)CCl | 74.8%
13 | CCC12OC(COc3ccccc3)CN1CCN2c1ccccc1 (stereo unspecified) | 96.9% [100 µM]
14 | Cc1ccc(S(=O)(=O)CCCl)cc1 | 90%
15 | CC(C)c1ccccc1NC(=O)N1CCC(C(C)C)CC1 | 92.4%
16 | COc1ccc(C2CC(c3ccccc3)=Nc3ccccc3S2)cc1 (stereo unspecified) | 49%
17 | NC(CO)(CO)c1ccccc1 | 96.7%
18 | C=CC(=O)OC1CCC(C(C)(C)CC)CC1 (stereo unspecified) | 98.9%
19 | Cc1[nH]n(-c2ccccc2)c(=O)c1C=NC(=S)C(N)=S | 89.9%

Row | SMILES | growth
20 | COc1cccc2c1Cc1ccccc1-2 | 121%
21 | NC(=O)N1CCOCC1 | 89.8%
22 | CCC(=O)Oc1ccc2ccccc2c1 | 106%
23 | C=CCN1CCCC1=O | 90.2%
24 | O=C(O)c1cccc(-n2ncc(Cl)c(Cl)c2=O)c1 | 102%
25 | Cc1ccc(OC(=O)c2ccccc2)cc1 | 102%
26 | O=Cc1c(O)c2ccccc2[nH]c1=O | 114%
27 | CC(=O)c1ccc(C)cc1 | 112%
28 | N#Cc1ccc2nc[nH]c2c1 | 106%
29 | CC(=O)[C@@]1(O)CC[C@H]2[C@@H]3CC[C@@H]4CC(=O)CC[C@]4(C)[C@H]3[C@@H](O)C[C@@]21C | 87.9%
30 | COC(=O)Cc1cc(COC(C)=O)ccc1C | 75.4%
31 | c1ccc(-c2ccc3ccccc3c2)cc1 | 80.7%
32 | C=CCC(OC(C)=O)c1ccc(C(C)C)cc1 (stereo unspecified) | 116%
33 | C=C(OC(C)=O)c1ccccc1 | 80.7%
34 | Nc1cccc2cccc(O)c12 | 58.5%
35 | CC(=O)c1cccs1 | 92.9%
36 | CSCCC(NC(=O)C(Cl)Cl)C(=O)O (stereo unspecified) | 91.5%
37 | O=C(O)CSCC(=O)Nc1cc(C(F)(F)F)ccc1Cl | 96.1%
38 | CCCCNC(=O)c1ccc(OCC)cc1 | 104%

tested on: RPMI-8226 leukemia; experiment: as above; settings: 10 µM unless noted

Row | SMILES | growth
39 | O=C(OCC1CCCO1)c1ccc([N+](=O)[O-])cc1 (stereo unspecified) | 103%
40 | Cc1ccc(NC(=O)c2ccccc2Cl)cc1 | 94.8%
41 | C/C(O)=C(/C=N\C(=S)Nc1ccc(S(=O)(=O)Nc2nccs2)cc1)C(=O)Nc1ccccc1C | 86.3%
42 | NC(=S)N/N=C/c1ccc(Cl)cc1 | 97.8%
43 | Oc1ccc(CCC2CCNc3ccccc32)cc1 (stereo unspecified) | 45.2%
44 | O=C(NC1CCCCC1)c1ccc(Cl)cc1 | 105%
45 | CCOC(=O)CO | 110%
46 | CC(c1ccccc1)N(C)C (stereo unspecified) | 155%
47 | CC(CCC#N)(CCC#N)C(=O)c1ccccc1 | 101%
48 | Cc1ccc2nc(-c3ccc(N=Cc4ccccc4O)cc3)sc2c1 | 70.8%
49 | Nc1cc2ccccc2c(O)c1O | 12.7%
50 | CCOc1ccccc1NC(=O)CCl | 88.8%
51 | CCC12OC(COc3ccccc3)CN1CCN2c1ccccc1 (stereo unspecified) | 94.4% [100 µM]
52 | Cc1ccc(S(=O)(=O)CCCl)cc1 | 101%
53 | CC(C)c1ccccc1NC(=O)N1CCC(C(C)C)CC1 | 105%
54 | COc1ccc(C2CC(c3ccccc3)=Nc3ccccc3S2)cc1 (stereo unspecified) | 82.1%
55 | NC(CO)(CO)c1ccccc1 | 94.2%
56 | C=CC(=O)OC1CCC(C(C)(C)CC)CC1 (stereo unspecified) | 103%
57 | Cc1[nH]n(-c2ccccc2)c(=O)c1C=NC(=S)C(N)=S | 94.6%

Row | SMILES | growth
58 | COc1cccc2c1Cc1ccccc1-2 | 99.8%
59 | NC(=O)N1CCOCC1 | 94.8%
60 | CCC(=O)Oc1ccc2ccccc2c1 | 100%
61 | C=CCN1CCCC1=O | 96.6%
62 | O=C(O)c1cccc(-n2ncc(Cl)c(Cl)c2=O)c1 | 93.8%
63 | Cc1ccc(OC(=O)c2ccccc2)cc1 | 113%
64 | O=Cc1c(O)c2ccccc2[nH]c1=O | 109%
65 | CC(=O)c1ccc(C)cc1 | 113%
66 | N#Cc1ccc2nc[nH]c2c1 | 108%
67 | CC(=O)[C@@]1(O)CC[C@H]2[C@@H]3CC[C@@H]4CC(=O)CC[C@]4(C)[C@H]3[C@@H](O)C[C@@]21C | 97.9%
68 | COC(=O)Cc1cc(COC(C)=O)ccc1C | 110%
69 | c1ccc(-c2ccc3ccccc3c2)cc1 | 104%
70 | C=CCC(OC(C)=O)c1ccc(C(C)C)cc1 (stereo unspecified) | 108%
71 | C=C(OC(C)=O)c1ccccc1 | 70.3%
72 | Nc1cccc2cccc(O)c12 | 85.5%
73 | CC(=O)c1cccs1 | 110%
74 | CSCCC(NC(=O)C(Cl)Cl)C(=O)O (stereo unspecified) | 101%
75 | O=C(O)CSCC(=O)Nc1cc(C(F)(F)F)ccc1Cl | 106%
76 | CCCCNC(=O)c1ccc(OCC)cc1 | 99.1%
